The whole screen tested about 48,000 compounds, of which about 13,000 (27%) showed an effect of 50% or more. This is one part of the list.

The experiment deals with Wolbachia pipientis. In words: Anti-Wolbachia Cell-Based Screen. The experiment is classed as functional. On the set-up: scale not given: in the data most compounds retested in dose-response had high values. The following applies: 5 µM.
`Cc1oc(C)c(C(=O)NCc2cccc(NC(=O)CN(C)C)c2)c1C`: the “Percent Effect” value was 14.93%.
The value for `CCC(C(=O)N(Cc1ccccc1OC)C1CC1)n1cccn1` (stereo not given) was -4.851%.
On to `c1cnnc(N2CCCC2CNCCc2cccs2)c1` (stereo not given), for which the “Percent Effect” value was 5.045%.
For `NC(=O)c1ccc(-n2ccnc2-c2cccc(O)c2)cc1N1CCCC1` the value was -15.85%; for `Cc1ccc(-c2cc(CNC(=O)N3CCOC(C)C3)on2)cc1` (stereo not given), -4.045%; for `O=C1CN(C(=O)c2cc(Cl)ccc2F)c2ccccc2N1`, 1.511%.
`O=C1CC(c2ccncc2)C2(CCN(C(=O)c3ccnnc3)CC2)N1` (stereo not given): the “Percent Effect” value was determined as 8.485%.
The value for `CCc1nnc2n1CCN(Cc1ccc3c(c1)OCCO3)C2` was 1.979%; that for `Cc1cnn(CC2CN(CCS(C)(=O)=O)CCO2)c1` (stereo not given) was -18.36%; that for `Cc1nc(C2CCCN(C(=O)c3ccc(Cn4cccn4)o3)C2)no1` (stereo not given) was -2.072%.
The value for `Cc1ccsc1CN1C[C@@H]2COC[C@]2(COCC(=O)N(C)C)C1.O=C(O)C(F)(F)F` was 107.4%; that for `Fc1ccc(-c2cc(NCCC3CCOC3)n3nccc3n2)cc1` (stereo not given) was 40.16%; that for `Cc1cccc(C)c1NC(=O)c1cccc(CN2CCCC2C)c1` (stereo not given) was 11.58%.
The value for `CC(O)CN1CCC(CNCc2ccccc2OC(F)(F)F)CC1` (stereo not given) was -2.479%; that for `CSc1ccc(C(=O)N2CC(=O)N(CC(C)(C)C)CC(O)C2)cc1` (stereo not given) was 76.9%; that for `Cc1ocnc1C(=O)N(Cc1cccnc1)C[C@@H]1CCC(=O)N1` was -1.977%.
With `Cl.O=C(NC1CCCC1)c1cc(C2CCCNC2)n[nH]1` (stereo not given), the “Percent Effect” value turned out to be 150.1%.
With `Cc1ccc(-c2nnc(CN3CCc4cnc(C)nc4C3)o2)cc1`, the “Percent Effect” value is on record as -1.089%.
On to `COCCN1CCc2ncnc(NC(C)C)c2CC1.O=C(O)C(F)(F)F`, for which the “Percent Effect” value turned out to be 87.2%.
The value for `CCc1nnc(C(C)N2CCN(CCC(=O)NC3CC3)CC2)o1` (stereo not given) was 108.9%; that for `CCc1nc(C(=O)N2CCN(C)CC2C)nn1-c1ccccc1Cl` (stereo not given) was 4.953%.
For `O=C(c1n[nH]c(=O)c2ccccc12)N1CCC(O)(CN2CCOCC2)C1` (stereo not given) the value was 88.42%; for `COC(C)c1noc(CN(C)c2nccnc2C#N)n1` (stereo not given), 3.907%; for `CCc1ncnc2c1CCN(CC(=O)N(C)C)CC2.O=C(O)C(F)(F)F`, 107.9%.
Consider `Cl.Cl.O=C(NC[C@H]1OC[C@@H](NC2CCNCC2)[C@@H]1O)C1CCCC1`, for which the “Percent Effect” value is given as -10.79%.
The value for `Cn1cc(CN2CCCN(C(=O)c3ccc4c(c3)COC4)CC2)cn1` was -5.776%; that for `CC1c2ncc(CN3CCN(C)CC3)n2CCN1Cc1cccnc1.O=C(O)C(F)(F)F.O=C(O)C(F)(F)F.O=C(O)C(F)(F)F.O=C(O)C(F)(F)F` (stereo not given) was 3.329%.
The value for `COc1cc(N2CCCC(c3ncc[nH]3)C2)ncn1` (stereo not given) was -14.93%; that for `Cc1noc(-c2ccc(N(C)Cc3ccncn3)nc2)n1` was -29.65%.
For `CCCNC(=O)CCNC(=O)Cc1nc(-c2ccco2)oc1C`, the “Percent Effect” value is recorded as -2.58%.
The value for `C[C@@H]1CN(CCOc2ccc(F)cc2)CC[C@@]1(O)C1CCOCC1` was 93.05%; that for `CSCCC(NC(N)=O)C(=O)N1CCC(Cc2ccccc2)CC1` (stereo not given) was -1.467%; that for `Cc1cc(C2CCCN2Cc2cc(=O)n(C)c(=O)n2C)on1` (stereo not given) was -9.858%.
As to `CCCNC(=O)c1ccc(NC(=O)NC(C)c2ccccn2)cc1` (stereo not given), the “Percent Effect” value was -5.222%.
The value for `CC(O)C(=O)N1CCC(c2nccn2Cc2cscn2)CC1` (stereo not given) was -11.64%; that for `Cc1ccn2ncc(C(=O)N3CCCC(c4noc(C)n4)C3)c2n1` (stereo not given) was 1.825%; that for `CC(C)N(C)C(=O)C1CCN(Cc2cc3c(cc2O)CCC3)CC1` was 3.726%.
On to `COc1cccc2c1OCCCN(Cc1c[nH]nc1C(=O)O)C2`, for which the “Percent Effect” value is 0.6416%.
For `O=C(NCC(CO)Cc1cccc(OC(F)(F)F)c1)c1cnccn1` (stereo not given), the “Percent Effect” value came out at 103%.
For `Cc1nc([C@H]2C[C@@H]3CCN(C(=O)c4ccnnc4)C[C@H]3O2)sc1C` the value was -5.019%; for `N#Cc1cccc(S(=O)(=O)N2CCCCC2CCN2CCCC2)c1` (stereo not given), 93.73%.
On to `Cc1ccc2c(c1)CCCN2C(=O)c1cncc(Br)c1`, for which the “Percent Effect” value was 3.118%.
With `CC(C)c1ocnc1C(=O)NC(c1nnc2n1CCNCC2)C(C)C` (stereo not given), the “Percent Effect” value worked out at 15.04%.
Consider `Cn1cc(C[C@H]2[C@H](N3CCOCC3)CCN2C(=O)c2ccoc2)cn1`, for which the “Percent Effect” value is recorded as -12.72%.
As for `COc1ccc(-c2cnc(N)nc2C2CCCNC2)cc1.Cl` (stereo not given), the “Percent Effect” value worked out at 80.9%.
The value for `O=C(NC1CCCC1)N1C[C@H]2CN(c3ccncc3)C[C@@]2(C(=O)O)C1` was -18.18%.
With `CN(C)c1cc(CNCc2cccc3c2OCCO3)ccn1`, the “Percent Effect” value is on record as -14.59%.
With `Cc1cc(CNC(=O)c2cn(CCC3CCCCN3)nn2)on1` (stereo not given), the “Percent Effect” value is given as -16.72%.
For `COCC(NC(=O)c1cc(NC(C)=O)ccc1Cl)c1ccnn1C` (stereo not given) the value was -14.74%; for `CCc1ncc(CN(C)C2CCN(c3sccc3C#N)C2=O)s1` (stereo not given), 0.715%.
Turning to `Cc1cc(=O)[nH]c(-n2nc(C)c(CCC(=O)Nc3nc(C)cs3)c2C)n1`, the “Percent Effect” value is given as 139.8%.
Regarding `Nc1ncc(-c2ccc(C(F)(F)F)cc2)c(C2CCCNC2)n1` (stereo not given), the “Percent Effect” value was determined as 52.9%.
Regarding `CC(=O)N1N=C(c2ccncc2)OC1C(=O)N(C)CCc1ccccc1` (stereo not given), the “Percent Effect” value is reported as 108.6%.
Regarding `CN1CCCC(N(C)C(=O)c2ccc(NC(=O)c3cc[nH]n3)cc2)C1` (stereo not given), the “Percent Effect” value is on record as -7.369%.
For `Cc1ccc(CN(C)C(=O)CNC(=O)N2CCc3ccccc3C2)o1` the value was 79.51%; for `CN(Cc1cnn(C)c1)S(=O)(=O)N1CCc2ccccc2C1`, 11.11%.
Regarding `O=C(CC1CCCC1)N1CCCC1c1nc(O)cc(-c2ccccn2)n1` (stereo not given), the “Percent Effect” value is given as -10.15%.
With `Cc1cc(N2CCCC(c3nccnc3N(C)C)C2)ncn1` (stereo not given), the “Percent Effect” value is 90.88%.
Take `CC(C)C(C)(C#N)NC(=O)Cn1cc(I)cn1` (stereo not given): the “Percent Effect” value is on record as 3.38%.
Regarding `COc1ccc(N2CCN(Cc3noc(CC(C)C)n3)C(C)C2=O)cc1` (stereo not given), the “Percent Effect” value is 87.05%.
As to `CCCSc1ncc(Cl)c(C(=O)NC(CCSC)C(=O)O)n1` (stereo not given), the “Percent Effect” value is on record as 125.3%.
The value for `CN(C)c1cncc(C2CCCN(c3cnccn3)C2)n1` (stereo not given) was 69.21%; that for `O=C(c1ccsc1)N1CCCC(c2cc(C(F)(F)F)[nH]n2)C1` (stereo not given) was 0.1242%; that for `CC(C)n1ccc(-c2cc(C(=O)N3CCN(C)CC3)c3ccccn23)n1.O=C(O)C(F)(F)F` was -12.81%.
Turning to `CS(=O)(=O)c1ccc(CNC2CCCN(c3cccnn3)C2)cc1` (stereo not given), the “Percent Effect” value is reported as 6.689%.
Consider `O=C1COc2ccc(S(=O)(=O)NCC3CCCO3)c3c2N1CCC3` (stereo not given), for which the “Percent Effect” value is given as -4.147%.
The value for `O=C(NCc1cccnc1)Nc1ccn(CC(F)F)n1` was -3.627%; that for `COCCn1/c(=N\C(=O)CN(C)S(C)(=O)=O)sc2cccc(F)c21` was 0%.
For `Cc1ccsc1C1CCCCCN1Cc1cn(C)nc1C` (stereo not given) the value was 87.45%; for `Cc1cccc(C2CCCN2C(=O)CCS(C)(=O)=O)c1C` (stereo not given), -5.02%.
For `Cc1nc(NC(=O)c2c(-n3cnnn3)sc3c2CCCC3)sc1C` the value was 119.6%; for `O=C1COc2cc(C(=O)N3CCCC(n4ccnc4)C3)ccc2N1` (stereo not given), -12.82%.
As to `Cn1cc(CNC2CC3(CCN(CC4CC4)CC3)c3ccccc32)cn1.O=C(O)C(F)(F)F.O=C(O)C(F)(F)F.O=C(O)C(F)(F)F` (stereo not given), the “Percent Effect” value was -14.88%.
Take `COCCN1CCCC(c2nc3c([nH]2)CC(C)(C)CNC3=O)C1` (stereo not given): the “Percent Effect” value is -7.15%.
The value for `COC1CN(CCO)S(=O)(=O)c2ccccc21` (stereo not given) was 103.3%.
The value for `O=C(O)C(F)(F)F.O=C(O)C(F)(F)F.O=C1[C@@H]2CCN(C3CCOCC3)C[C@@H]2OCCN1Cc1cccnc1` was 1.497%.
For `Cc1cnn(CCCNC2Cc3ccccc3C2)c1` the value was 8.956%; for `Cc1ccc(-c2ncc(C(=O)N3CCCN4CCC[C@H]4C3)c(O)n2)cc1`, -8.702%.
`Cc1sc2nc(CCN)nc(N3CCN(S(C)(=O)=O)CC3)c2c1C`: the “Percent Effect” value was 5.151%.
The value for `O=C(O)C(F)(F)F.O=C(c1cccs1)N1CCOCC2(C1)CN(c1cccnc1)C(=O)CO2` (stereo not given) was 114.5%; that for `CCCN(Cc1ccccc1C)C(CC)CO` (stereo not given) was 3.002%; that for `CN(C)CCn1ccc2cc(NC(=O)NCc3ccon3)ccc21` was -4.037%.
For the molecule `CNc1cc(N2CCC(O)(CNC(=O)c3ccc(C)nc3)C2)ncn1` (stereo not given), the “Percent Effect” value was found to be 87.58%.
In the case of `CC(c1ccccn1)N(C)Cc1ccc(-n2cncn2)cc1` (stereo not given), the “Percent Effect” value is recorded as 115.2%.
`Cc1cc(N2CCC(N3CCOCC3)C2)n2nc(C)c(C)c2n1` (stereo not given): the “Percent Effect” value is -1.501%.
For `CCOCC1CN(CC2CCC2)Cc2nnn(CC3CC3)c21` (stereo not given) the value was 111.4%; for `CC(C)(Cn1cnc(-c2ccccc2)c1-c1ccco1)N1CCOCC1`, 0.7687%; for `CC(C)c1nc(C2CCCN(C(=O)c3ccc4c(c3)OCO4)C2)no1` (stereo not given), 127.5%.
For `COC(=O)[C@@H]1Cc2ncn(C)c2CN1S(=O)(=O)c1ccc(C)cc1` the value was -10.72%; for `O=C(Nc1cc(-c2cccnc2)no1)C1CCC1`, 9.123%.
The value for `Cc1c(F)cccc1S(=O)(=O)NCCN.Cl` was -3.419%; that for `COc1ccnc(NC(=O)c2cscc2C)c1` was -3.049%.
Turning to `O=C(NCC1CC1)[C@@H]1CCO[C@@H]2CCN(Cc3ccc(F)cc3)C[C@H]21.O=C(O)C(F)(F)F`, the “Percent Effect” value is given as -1.927%.
Consider `Cc1cccc(CN2CCC3(CCCN(C(=O)NC(C)C)C3)C2=O)n1.O=C(O)C(F)(F)F` (stereo not given), for which the “Percent Effect” value is -6.059%.
The value for `CCCS(=O)(=O)N1CCO[C@H]2[C@H](OCc3ccccn3)CC[C@@H]21.O=C(O)C(F)(F)F` was -14.38%.

For the origin of these results see ChEMBL document CHEMBL3988442, “University of Dundee, Small-Polar-MMV Screening Library” (2021).
